A number with no mark means an inactive call. Records with an inconclusive call do not appear. Calls of active or inactive are those of the source. Unless noted, the call rests on the fitted dose curve; in most records, active means well fitted curve in the direction sought with a large enough effect; inconclusive means small, poorly fitted or top-dose-only effect, or another doubt; inactive means no such curve, though single readings can be large; an effect the other way counts as inactive or inconclusive. Some results are limits rather than exact numbers.

Assay [1] concerns the target Lysosomal acid glucosylceramidase (Homo sapiens) (UniProt P04062). Briefly: Glucocerebrosidase-p2 (AID 348; in the data active means potency below about 10 µM; further: potency means the concentration at half of the fitted maximal effect). Conditions: purified GBA, blue fluorogenic substrate, 40 min. In a few lines:
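Compounds titrated from 0.6 nM upwards against 0.2 nM enzyme in pH 5.9 citric acid/KH2PO4, taurocholate, tween-20; blue fluorogenic substrate 80 uM, 40 min room temperature, stopped and read Ex 365/Em 440 for AC50.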

A short description of assay [2]: AP1 Signaling Pathway (AID 357; active means well fitted curve in either direction with a large enough effect, not every such curve was filed as active;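 further: ME-180 reporter cells stimulated with EGF at its EC50 level; on the % scale 0 is the no-effect control and ±100 the full control effect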). Particulars: ME-180 AP-1-bla reporter, EGF-induced, beta-lactamase ratio, 5 h; at 7.69 µM (top of the series) unless noted. In a few lines: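 A ratiometric CCF4 readout (405 nm excitation; 460 and 530 nm emission) quantified AP-1-driven beta-lactamase in ME-180 cells after 5 h with compound and EC50 EGF; AC50 values were derived for activators and inhibitors.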

For assay [3], the target named is Cytochrome P450 1A2 (Homo sapiens) (UniProt P05177). Description: p450-cyp1a2 (AID 410; calls by dose curve; further: potency means the concentration at half of the fitted maximal effect). Conditions: recombinant CYP1A2, luciferin-ME demethylation, luminescence; series mostly up to 57 µM. The method in brief:
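Human CYP1A2 (20nM) demethylated Luciferin-ME at its Km (100uM) in 100mM KPO4. After 10 min compound preincubation, NADPH regeneration ran the reaction 60 min at room temperature. Luciferin was read by luminescence, normalized to 57 uM furafylline.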

A short description of assay [4]: NFAT Signaling Pathway (AID 444; active means well fitted curve in either direction with a large enough effect, not every such curve was filed as active;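 further: carbachol stimulus at about its EC50 of 1 µM final; on the % scale 0 is the no-effect control and ±100 the full control effect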). Particulars: Jurkat NFAT-bla M1, carbachol, beta-lactamase ratio, 5 h; at 7.69 µM (top of the series) unless noted. The method in brief:
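Read-out: CCF4 FRET ratio (460 nm/530 nm) after 1 h RT dye loading, used for %activity and AC50 from titration series. Cells: Jurkat NFAT-β-lactamase/M1 line, treated with compound plus 1 uM carbachol for 5 h, 37 °C.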

Assay [5] can be described thus: Stat Signaling Pathway (AID 446; active means well fitted curve in either direction with a large enough effect, not every such curve was filed as active;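 further: ME-180 cervical cancer cells given 40 pM IL-6 alongside compound; SIE-controlled beta-lactamase reporter measured as 460/530 nm FRET emission ratio; on the % scale 0 is the no-effect control and ±100 the full control effect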). Conditions: ME-180 SIE beta-lactamase reporter, IL-6 stimulated, 5 h; at 7.69 µM (top of the series) unless noted. In a few lines:
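Reporter line: ME-180 cervical carcinoma, SIE-beta-lactamase. Treatment: compound with 40 pM IL-6, 5 hrs, 37 C, in low-serum OPTI-MEM with 10 mM HEPES pH 7.3. Detection: 460/530 nm fluorescence.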

The target of assay [6] is Glucocorticoid receptor (Homo sapiens) (UniProt P04150). Description: GR-GFP Redistribution (AID 450;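 active means compounds whose dose series gives a full or clear partial fitted curve of increased nuclear translocation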; further: potency means the concentration at half of the fitted maximal effect). Particulars: U2OS GR-GFP nuclear translocation, laser cytometry, 2 h.
The target is the same in assay [7]. Description: GR-EFC Redistribution (AID 451; calls by dose curve; further: potency means the concentration at half of the fitted maximal effect). Conditions: CHO-K1 GR-EFC translocation, beta-gal luminescence, 2 h. In a few lines:
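Translocation of GR-ED fusion to nuclear EA restores b-gal, read by luminescence after 1 h room-temperature detection. Engineered CHO-K1 biosensor cells, 1,000/well, exposed 2 h at 37 C to titrations up to 46 uM final.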

The target in assay [8] is Mitogen-activated protein kinase 10 (Mus musculus) (UniProt Q61831). Briefly: JNK3 AlphaScreen Assay (AID 530; active means well fitted curve in either direction with a large enough effect, not every such curve was filed as active;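 further: kinase came from lysate of stimulated human HepG2 cells; signal reports phosphorylation of biotinylated GST-cJun 1-79 at Ser73 with 10 µM ATP; on the % scale 0 is the no-effect control and ±100 the full control effect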). Conditions: JNK3 lysate, c-Jun phosphorylation; series mostly up to 57.1 µM. The method in brief: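 Room-temperature AlphaScreen kinase assay; pre-activated HepG2 lysate as JNK3 source, biotin-GST-cJun(1-79) substrate, 10 uM ATP, compound 15 min preincubation.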
Background: In Alpha technology, singlet oxygen from a donor bead excites a nearby acceptor bead.

The target in assay [9] is Cytochrome P450 3A4 (Homo sapiens) (UniProt P08684). Description: qHTS Assay for Activators of Cytochrome P450 3A4 (AID 885). Further: nearly all actives have a fitted effect of over 65% in size. Particulars: recombinant CYP3A4, Luciferin-PPXE luminescence, 60 min; series mostly up to 57.1 µM. The method in brief:
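Signal was normalized against complete inhibition by 57 uM ketoconazole. The reaction used 20nM CYP3A4 with 25uM Luciferin-PPXE, 10-min compound preincubation and a 60-min NADPH-supported step at RT.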
Background: In qHTS, concentration-response curves come from the screen itself.

Assay [10] concerns the target Dual specificity protein kinase CLK4 (Homo sapiens) (UniProt Q9HAZ1). Description: qHTS Assay for Inhibitors of CDC-like Kinase 4 (Kinase-Glo Assay) (AID 1770). Further: nearly all actives have a fitted effect of over 65% in size. Further: potency means the concentration at half of the fitted maximal effect. Conditions: recombinant Clk4, Kinase-Glo ATP depletion luminescence; series mostly up to 66.7 µM. The method in brief: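 Substrate mix (RS peptide 100 uM, ATP 1 uM) dispensed, compound pinned in, then Clk4 added to 25 nM final. Incubated 4.5 h at RT; Kinase-Glo reagent added, luminescence read after 5 min.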

The target is the same in assay [11]. Description: qHTS Assay for Inhibitors of CDC-like Kinase 4 (ADP-Glo Assay) (AID 1771). Further: nearly all actives have a fitted effect of over 70% in size. Further: potency means the concentration at half of the fitted maximal effect. Conditions: recombinant CLK4, ADP-Glo luminescence; series mostly up to 80 µM. The method in brief: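 Clk4 (25 nM) was incubated 1 hr at room temperature with 100 uM RS repeat peptide and 1 uM ATP in buffer with 2 mM MgCl2, 0.5 mM EGTA, 2.5 mM DTT. ADP formed was quantified by ADP-Glo luminescence.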

The target in assay [12] is Ubiquitin carboxyl-terminal hydrolase 1 (Homo sapiens) (UniProt O94782). Briefly: Inhibitors of USP1/UAF1: Pilot qHTS (AID 504865).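 Further: rhodamine fluorescence freed from ubiquitin-rhodamine substrate followed over time; top concentration of the series differs between compounds; on the % scale 0 is the no-effect control and ±100 the full control effect; nearly all actives have a fitted effect of over 35% in size.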 Conditions: purified USP1/UAF1, Ub-rhodamine cleavage fluorescence; series mostly up to 54.9 µM. In a few lines:
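In 50mM HEPES pH 7.8 containing 0.5mM EDTA, 1mM TCEP, 0.1 mg/ml BSA and 0.01% Tween-20, 1nM USP1/UAF1 is exposed to compound for 15 min, then Ub-Rho (150nM final) is added and fluorescence is read over time.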

A short description of assay [13]: Primary qHTS for small molecule stabilizers of the endoplasmic reticulum resident proteome: Secreted ER Calcium Modulated Protein (SERCaMP) assay (AID 1508630). Further: on the % scale 0 is the no-effect control and ±100 the full control effect. Conditions: SH-SY5Y GLuc-SERCaMP (Gaussia luciferase released on ER calcium loss) secretion, thapsigargin, luminescence; series mostly up to 38.4 µM. The method in brief:
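GLuc-SERCaMP-expressing SH-SY5Y cells, pretreated 16 h with compound, are challenged with thapsigargin to empty ER calcium stores; after 4 h, coelenterazine is added directly to the medium and luminescence is imaged.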

In assay [14] the target is 3',5'-cyclic-AMP phosphodiesterase 4B (Homo sapiens) (UniProt Q07343). Description: qHTS Assay for Inhibitors of PDE-IV (AID 607; active means well fitted activation curve with a large enough effect in the main read-out, with a control signal flat, not every such curve was filed as active; further: % of control where 0% means no effect). Conditions: HEK293 ACTOne CNG channel cells, membrane potential fluorescence; series mostly up to 22.9 µM. The method in brief:
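Cell-based read-out of cAMP via a modified cyclic nucleotide-gated channel and membrane potential dye (535/590 nm) in HEK293 cells expressing PDE4 endogenously. Compounds tested up to 22.9 uM final; 100 uM RO 20-1724 reference.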

Assay [15] has as its target Cytochrome P450 2C9 (Homo sapiens) (UniProt P11712). Description: qHTS Assay for Inhibitors and Substrates of Cytochrome P450 2C9 (AID 883). Further: on the % scale 0 is the no-effect control and ±100 the full control effect; nearly all actives have a fitted effect of over 60% in size. Particulars: recombinant CYP2C9, luciferin-H luminescence, 60 min; series mostly up to 57.1 µM. The method in brief: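 Luminescent read-out of deoxyluciferin hydroxylation, normalized to 57uM sulphaphenazole (AC100). Reaction: 10nM enzyme, 100uM Luciferin-H (equal to KM), 25mM KPO4, 10 min compound preincubation, then 60 min with NADPH regeneration, both at 37C.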

Assay [16] addresses Cytochrome P450 3A4 (Homo sapiens) (UniProt P08684). Description: qHTS Assay for Inhibitors and Substrates of Cytochrome P450 3A4 (AID 884). Further: potency means the concentration at half of the fitted maximal effect; nearly all actives have a fitted effect of over 50% in size. Conditions: recombinant CYP3A4, Luciferin-PPXE luminescence; series mostly up to 57.1 µM. In a few lines:
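20 nM human CYP3A4 with 25 uM Luciferin-PPXE (at KM) in 200 mM KPO4, preincubated 10 min with compound; NADPH regeneration started a 60 min RT reaction. Luciferin detected by luminescence, normalized to 57 uM ketoconazole as full inhibition.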

Sequence of Cytochrome P450 1A2 (Homo sapiens) (P05177 whole entry, looked up): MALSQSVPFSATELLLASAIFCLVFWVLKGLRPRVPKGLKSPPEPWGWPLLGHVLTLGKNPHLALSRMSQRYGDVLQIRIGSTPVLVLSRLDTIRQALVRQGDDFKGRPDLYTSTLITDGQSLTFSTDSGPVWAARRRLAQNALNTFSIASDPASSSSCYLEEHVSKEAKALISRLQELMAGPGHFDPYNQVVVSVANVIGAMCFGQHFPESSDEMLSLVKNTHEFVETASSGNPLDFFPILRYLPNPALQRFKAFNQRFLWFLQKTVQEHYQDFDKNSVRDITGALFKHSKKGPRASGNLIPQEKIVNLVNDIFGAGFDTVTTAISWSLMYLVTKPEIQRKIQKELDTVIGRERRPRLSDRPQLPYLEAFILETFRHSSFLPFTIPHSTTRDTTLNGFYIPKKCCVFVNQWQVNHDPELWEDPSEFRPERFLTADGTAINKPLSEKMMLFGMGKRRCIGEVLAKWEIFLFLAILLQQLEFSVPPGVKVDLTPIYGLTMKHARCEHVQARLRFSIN
Sequence of Ubiquitin carboxyl-terminal hydrolase 1 (Homo sapiens) (O94782 whole entry, looked up): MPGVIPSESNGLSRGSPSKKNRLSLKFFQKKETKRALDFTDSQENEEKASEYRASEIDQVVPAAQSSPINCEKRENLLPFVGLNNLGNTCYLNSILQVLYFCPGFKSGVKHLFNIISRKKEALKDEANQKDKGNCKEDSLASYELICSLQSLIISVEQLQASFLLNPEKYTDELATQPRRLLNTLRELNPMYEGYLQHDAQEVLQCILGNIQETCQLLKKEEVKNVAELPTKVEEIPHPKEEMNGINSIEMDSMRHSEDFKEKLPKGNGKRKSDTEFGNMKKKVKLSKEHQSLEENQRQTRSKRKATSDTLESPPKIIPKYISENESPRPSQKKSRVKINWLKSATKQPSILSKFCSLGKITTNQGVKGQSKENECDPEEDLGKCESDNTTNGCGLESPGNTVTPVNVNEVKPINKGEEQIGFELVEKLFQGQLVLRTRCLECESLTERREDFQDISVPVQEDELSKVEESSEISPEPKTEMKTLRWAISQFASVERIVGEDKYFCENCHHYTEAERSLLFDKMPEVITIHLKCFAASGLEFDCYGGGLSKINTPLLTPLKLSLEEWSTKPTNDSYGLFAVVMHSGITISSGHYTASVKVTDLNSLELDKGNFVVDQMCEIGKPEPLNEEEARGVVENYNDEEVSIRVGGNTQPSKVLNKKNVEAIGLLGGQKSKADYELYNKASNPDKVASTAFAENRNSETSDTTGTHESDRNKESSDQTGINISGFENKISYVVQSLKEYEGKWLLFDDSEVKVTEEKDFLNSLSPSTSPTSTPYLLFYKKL
Sequence of Lysosomal acid glucosylceramidase (Homo sapiens) (P04062 whole entry, looked up): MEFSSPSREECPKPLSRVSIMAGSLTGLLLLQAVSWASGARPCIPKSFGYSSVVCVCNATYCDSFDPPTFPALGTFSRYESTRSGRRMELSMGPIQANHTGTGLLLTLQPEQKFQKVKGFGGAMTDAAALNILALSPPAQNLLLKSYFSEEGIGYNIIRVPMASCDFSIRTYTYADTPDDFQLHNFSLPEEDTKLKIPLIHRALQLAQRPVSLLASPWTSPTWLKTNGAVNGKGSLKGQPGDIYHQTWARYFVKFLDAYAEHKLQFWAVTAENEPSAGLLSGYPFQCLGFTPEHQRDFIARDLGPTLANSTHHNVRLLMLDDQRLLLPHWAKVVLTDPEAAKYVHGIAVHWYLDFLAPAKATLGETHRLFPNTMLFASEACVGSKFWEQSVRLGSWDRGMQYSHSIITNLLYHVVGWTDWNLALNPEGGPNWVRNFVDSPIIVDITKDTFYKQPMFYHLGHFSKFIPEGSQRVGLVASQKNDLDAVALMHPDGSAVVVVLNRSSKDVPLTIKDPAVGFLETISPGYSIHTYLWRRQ
Sequence of 3',5'-cyclic-AMP phosphodiesterase 4B (Homo sapiens) (Q07343 whole entry, looked up): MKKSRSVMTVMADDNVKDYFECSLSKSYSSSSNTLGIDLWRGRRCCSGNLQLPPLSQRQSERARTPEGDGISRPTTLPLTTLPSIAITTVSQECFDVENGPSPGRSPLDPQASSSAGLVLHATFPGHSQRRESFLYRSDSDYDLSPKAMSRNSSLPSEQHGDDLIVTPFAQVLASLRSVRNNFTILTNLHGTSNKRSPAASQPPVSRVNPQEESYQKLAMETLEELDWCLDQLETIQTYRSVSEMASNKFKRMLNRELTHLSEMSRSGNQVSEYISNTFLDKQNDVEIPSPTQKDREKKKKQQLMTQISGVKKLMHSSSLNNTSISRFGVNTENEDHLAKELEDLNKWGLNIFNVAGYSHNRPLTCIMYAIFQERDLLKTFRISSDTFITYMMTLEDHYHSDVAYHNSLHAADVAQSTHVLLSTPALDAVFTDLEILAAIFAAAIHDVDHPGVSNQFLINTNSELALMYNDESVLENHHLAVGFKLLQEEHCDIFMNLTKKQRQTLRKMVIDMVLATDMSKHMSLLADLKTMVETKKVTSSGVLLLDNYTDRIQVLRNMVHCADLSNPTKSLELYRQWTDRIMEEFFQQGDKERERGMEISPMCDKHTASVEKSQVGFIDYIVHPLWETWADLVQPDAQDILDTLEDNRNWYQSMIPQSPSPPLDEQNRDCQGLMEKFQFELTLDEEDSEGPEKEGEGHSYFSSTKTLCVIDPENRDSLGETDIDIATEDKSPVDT
Sequence of Glucocorticoid receptor (Homo sapiens) (P04150 whole entry, looked up): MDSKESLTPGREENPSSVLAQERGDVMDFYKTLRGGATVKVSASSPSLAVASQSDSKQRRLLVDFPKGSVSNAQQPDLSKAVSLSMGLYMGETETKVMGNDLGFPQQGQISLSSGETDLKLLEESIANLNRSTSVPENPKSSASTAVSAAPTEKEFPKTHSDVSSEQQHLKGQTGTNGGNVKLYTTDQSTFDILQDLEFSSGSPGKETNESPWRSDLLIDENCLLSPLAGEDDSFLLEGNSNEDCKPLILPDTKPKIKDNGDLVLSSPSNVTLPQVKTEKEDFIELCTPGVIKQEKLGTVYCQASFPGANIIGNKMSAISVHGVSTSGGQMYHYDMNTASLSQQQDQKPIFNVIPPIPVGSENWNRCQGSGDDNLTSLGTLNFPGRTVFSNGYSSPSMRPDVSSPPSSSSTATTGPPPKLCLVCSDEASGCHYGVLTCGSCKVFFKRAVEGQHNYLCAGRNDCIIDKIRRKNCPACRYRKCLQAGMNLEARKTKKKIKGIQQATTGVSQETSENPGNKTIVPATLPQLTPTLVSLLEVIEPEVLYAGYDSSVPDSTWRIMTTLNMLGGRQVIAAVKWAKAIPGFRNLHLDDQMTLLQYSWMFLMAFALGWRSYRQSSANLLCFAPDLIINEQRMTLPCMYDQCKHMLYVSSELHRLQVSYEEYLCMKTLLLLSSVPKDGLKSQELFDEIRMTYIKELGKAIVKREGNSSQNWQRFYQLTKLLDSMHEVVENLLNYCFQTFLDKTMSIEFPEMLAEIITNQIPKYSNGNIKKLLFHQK
Sequence of Dual specificity protein kinase CLK4 (Homo sapiens) (Q9HAZ1 whole entry, looked up): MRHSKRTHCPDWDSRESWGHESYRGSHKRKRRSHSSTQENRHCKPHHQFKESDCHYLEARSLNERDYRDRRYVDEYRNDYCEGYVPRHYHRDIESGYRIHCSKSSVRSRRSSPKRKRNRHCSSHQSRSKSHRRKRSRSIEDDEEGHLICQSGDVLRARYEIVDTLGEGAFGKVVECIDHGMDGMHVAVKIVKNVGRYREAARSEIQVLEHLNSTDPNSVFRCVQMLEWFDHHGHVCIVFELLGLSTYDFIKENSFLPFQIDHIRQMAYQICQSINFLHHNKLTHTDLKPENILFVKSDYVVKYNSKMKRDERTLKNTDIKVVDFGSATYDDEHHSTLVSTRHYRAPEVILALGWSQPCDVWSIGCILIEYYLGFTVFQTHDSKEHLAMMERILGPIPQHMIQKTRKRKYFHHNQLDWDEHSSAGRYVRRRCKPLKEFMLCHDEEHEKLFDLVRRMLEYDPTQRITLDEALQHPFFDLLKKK
Sequence of Cytochrome P450 3A4 (Homo sapiens) (P08684 whole entry, looked up): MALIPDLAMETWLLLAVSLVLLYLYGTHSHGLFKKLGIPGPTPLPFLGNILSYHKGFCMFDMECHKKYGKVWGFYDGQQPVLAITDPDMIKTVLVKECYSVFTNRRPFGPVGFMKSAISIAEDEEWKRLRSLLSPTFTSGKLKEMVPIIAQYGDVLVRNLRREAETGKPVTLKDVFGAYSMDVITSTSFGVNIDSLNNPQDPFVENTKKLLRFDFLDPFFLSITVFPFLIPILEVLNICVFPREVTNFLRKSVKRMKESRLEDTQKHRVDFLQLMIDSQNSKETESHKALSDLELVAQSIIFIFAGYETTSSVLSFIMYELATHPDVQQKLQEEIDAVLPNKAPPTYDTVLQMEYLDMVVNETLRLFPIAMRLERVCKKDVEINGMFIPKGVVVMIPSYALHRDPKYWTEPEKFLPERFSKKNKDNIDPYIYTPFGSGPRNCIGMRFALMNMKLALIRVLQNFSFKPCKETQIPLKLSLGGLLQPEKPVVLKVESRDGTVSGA
Sequence of Cytochrome P450 2C9 (Homo sapiens) (P11712 whole entry, looked up): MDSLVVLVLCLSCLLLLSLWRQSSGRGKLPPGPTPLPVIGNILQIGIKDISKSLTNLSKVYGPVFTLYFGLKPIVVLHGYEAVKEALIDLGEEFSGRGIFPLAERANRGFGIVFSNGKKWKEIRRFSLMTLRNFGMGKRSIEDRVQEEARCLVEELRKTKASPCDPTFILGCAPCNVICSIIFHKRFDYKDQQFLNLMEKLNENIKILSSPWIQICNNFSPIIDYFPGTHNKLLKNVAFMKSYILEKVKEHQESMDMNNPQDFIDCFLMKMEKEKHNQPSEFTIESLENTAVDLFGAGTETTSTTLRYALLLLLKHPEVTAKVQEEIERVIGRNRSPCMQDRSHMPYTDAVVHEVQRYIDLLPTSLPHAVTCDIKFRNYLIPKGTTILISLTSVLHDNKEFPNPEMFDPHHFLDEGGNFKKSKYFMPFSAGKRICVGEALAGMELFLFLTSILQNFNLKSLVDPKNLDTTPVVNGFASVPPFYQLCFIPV

In the case of `O=c1c(-c2ccc(F)cc2)nc2cncnc2n1-c1ccccc1`, the Potency in assay [1] was more than 11.4 µM; in [3] it was 7.94 µM (active); in [6], more than 9.22 µM; in assay [7] it was more than 46 µM. Further, the activity change, negative = inhibition is -2.6% in assay [2] and 11.8% in [4]. Besides, the activity, negative = inhibition in assay [5] was -3.31%. Besides, the Potency entry in assay [8], in assay [9], in assay [10], in assay [11] and in assay [12] was “inactive” in each case. In addition, the outcome in assay [13] was inactive.
`Cc1cnc(CNc2cc(-c3cccc(C#N)c3)ncn2)cn1`: the Potency is more than 11.4 µM in [1]; 15.8 µM (active) in [3]; more than 46 µM in assay [6]; 31.6 µM (active) in assay [10]; 35.5 µM (active) in [11]. In addition, the activity change, negative = inhibition is 8.07% in assay [2] and 25.8% in [4]. The activity, negative = inhibition in assay [5] is 7.04%. Besides, the Potency result in assay [8], in [14], in assay [9] and in assay [12] was “inactive” in each case. Besides, the result in assay [13] was inactive.
For the compound `CN(Cc1ccco1)c1nc(-c2ccoc2)nc2ccccc12`, the Potency is more than 11.4 µM in assay [1], 0.398 µM (active) in assay [3], more than 46 µM in [6] and more than 46 µM in assay [7]. Moreover, the activity change, negative = inhibition in assay [2] is -25.1%; in [4], -18.3%. In [5], the activity, negative = inhibition was -4.21%. Further, the Potency entry in assay [8], in assay [9], in assay [10], in [11] and in assay [12] was “inactive” in each case. Besides, the result in assay [13] was inactive.
Turning to `COc1ccccc1CCn1c(=O)cnc2cncnc21`, the Potency is more than 11.4 µM in [1]; more than 9.22 µM in [6]; more than 46 µM in assay [7]; 17.8 µM (active) in assay [10]; 25.1 µM (active) in [11]. Moreover, the activity change, negative = inhibition in assay [2] was -0.594%; in [4] it was 6.39%. Moreover, the activity, negative = inhibition in assay [5] was -7.13%. For the same compound, the Potency result in assay [8], in assay [14] and in assay [12] was “inactive” each time. Further, the result in assay [13] was inactive.
As to `Cc1cnc(CNc2ccnc(-c3cccnc3)n2)cn1`, the Potency was more than 11.4 µM in assay [1]; 7.94 µM (active) in assay [3]; more than 46 µM in assay [6]; more than 46 µM in assay [7]; 5.01 µM (active) in [16]; 15.8 µM (active) in assay [10]. In addition, in assay [11], the Potency was 15.8 µM (active). For the same compound, the activity change, negative = inhibition in assay [2] was 16.6%; in assay [15], 21.5% [at 2.29 µM]. Moreover, the activity, negative = inhibition in assay [5] is 13.3%. Moreover, the Potency entry in [8], in assay [14], in assay [9] and in [12] was “inactive” throughout. Besides, the result in [13] was inactive.
Regarding `N#Cc1cccc(-c2nccc(NCc3cccnc3)n2)c1`, the Potency was more than 11.4 µM in [1]; 0.251 µM (active) in [3]; more than 46 µM in [6]; more than 46 µM in assay [7]; 0.794 µM (active) in [16]; 14.1 µM (active) in assay [10]. In addition, in assay [11], the Potency was 14.1 µM (active). The activity change, negative = inhibition in assay [4] was 16.5%. In [5], the activity, negative = inhibition was 0.752%. Moreover, the Potency result in assay [8] and in assay [9] was “inactive” in each case. In [13], the result was inactive.

Values taken from PubChem BioAssay (NCATS).
